Results published in PubChem BioAssay AID1868 (National Center for Advancing Translational Sciences (NCATS), 2009).
Out of some 270,000 compounds screened, about 20 (0.007%) were called active. Calls follow the shape of the dose curve; as a rule, active = well fitted inhibition curve with a large enough effect; inconclusive = small, poorly fitted or top-dose-only effect, or effect the other way; inactive = flat fitted curve, though single readings scatter. The list is a sample of the results.

Target: Galactokinase (Homo sapiens) (UniProt P51570)
Sequence (P51570 whole entry, looked up): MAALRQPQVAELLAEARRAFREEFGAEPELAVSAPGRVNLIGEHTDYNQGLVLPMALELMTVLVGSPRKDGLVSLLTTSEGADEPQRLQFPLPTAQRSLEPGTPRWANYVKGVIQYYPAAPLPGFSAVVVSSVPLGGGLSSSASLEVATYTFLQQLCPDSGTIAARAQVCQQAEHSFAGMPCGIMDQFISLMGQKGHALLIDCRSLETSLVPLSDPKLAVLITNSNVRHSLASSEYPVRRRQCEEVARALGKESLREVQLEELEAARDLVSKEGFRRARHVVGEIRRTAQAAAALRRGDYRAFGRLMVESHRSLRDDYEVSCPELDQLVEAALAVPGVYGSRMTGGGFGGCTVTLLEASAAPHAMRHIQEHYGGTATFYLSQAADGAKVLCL
Test: qHTS Assay for Inhibitors of Human Galactokinase (GALK)
Settings: Purified GALK, Kinase-Glo residual ATP luminescence; series mostly up to 57.5 µM
Description: NIH Molecular Libraries Probe Production Centers Network [MLPCN] NIH Chemical Genomics Center [NCGC] MLPCN Grant: R03 MH085689-01 Assay Submitter (PI): Kent Lai (University of Utah School of Medicine, 50 N Mario Capecchi Drive, Salt Lake City, UT 84132) NCGC Assay Overview: Inherited deficiency of galactose-1-phosphate uridyltransferase (GALT) can result in a potentially lethal disorder called Classic Galactosemia (OMIM 230400). Several lines of evidence indicate that an elevated level of galactose-1-phosphate (gal-1-p), the product of galactokinase (GALK), is a major, if not sole, pathogenic mechanism in patients with classic galactosemia. Therefore, finding inhibitors of GALK is a potential novel therapy for this inherent metabolic disease and is the long term goal of this project. GALK (provided by the assay submitter) was assayed using ATP and D-(+)-Galactose (Sigma-Aldrich cat# G0750) as substrates. Promega Kinase-Glo Plus (cat# V3774) technology was used to detect the residual ATP following kinetic reaction. Briefly, the Kinase-Glo Plus contains Ultra-Glo [2] luciferase and D-luciferin which generates a bioluminescence signal from the remaining ATP.
NCGC Assay Protocol Summary: Three uL/well of ATP-buffer solution (35 uM ATP, 20mM HEPES pH8.0, 5 mM MgCl2, 60 mM NaCl, 1 mM DTT, 0.01% BSA final concentration) was dispensed into 1536-well, assay plates (Greiner, solid white medium-binding plates) with Aurora Discovery BioRAPTR Flying Reagent Dispenser (FRD; Beckton-Dickenson). Compound solution (23 nL) was transferred to the assay plate using the Kalypsys 1536-pin tool. One uL/well GALK-galactose solution (5 nM GALK, 100 uM galactose, 20 mM HEPES pH8.0, 5 mM MgCl2, 60 mM NaCl, 1 mM DTT, 0.01% BSA final concentration) was then added using the FRD yielding a total kinase reaction volume of 4 uL/ well. After 1 hour of room temperature incubation, 4 uL Kinase-Glo Plus reagent was added for a final assay volume of 8 uL/ well. Luminescence was detected with the ViewLux plate reader (Perkin Elmer, Waltham, MA) after 10 min incubation using a 1 sec exposure time and 2x binning.

outcome, inactive:
O=C(c1ccco1)N1CCN(C(=O)c2cc(-c3ccccc3F)no2)CC1
CCOC(=O)c1csc(CCNC(=O)c2oc3c(Cl)cc(C)cc3c2C)n1
COc1ccc(NC(=O)C/C(C)=N/NC(=O)c2cnccn2)cc1Cl
COc1ccc(/C=N/Nc2ccccc2C(=O)O)cc1
Cc1ccc(CNC(=O)C(=O)c2cn(CC(=O)N3CCOCC3)c3ccccc23)cc1
COc1ccc(C)cc1N(CC(=O)N1CCCC1)S(=O)(=O)c1ccccc1
CC(c1ccccn1)N(C)C(=O)c1ccc2nc(Cc3cccc(Cl)c3)oc2c1 (stereo unspecified)
COc1ccc(OC)c(/C(C)=N\NC(=O)c2cc3cc(Cl)ccc3n2C)c1
O=C(O)c1ccccc1NC(=O)c1ccccc1-c1ccccc1C(=O)O
CCS(=O)(=O)Nc1ccc(C(=O)NCCSc2ccccc2)cc1
O=C(NCCc1ccc(Cl)cc1)c1cccc(N2CCCC2=O)c1
Cc1cc(=O)n2nc(N3CCCC(C(=O)NCc4ccc(Cl)cc4)C3)sc2n1 (stereo unspecified)
Cc1ccc(C)c(S(=O)(=O)N2CCCOC2CNC(=O)C(=O)NC2CCCCC2)c1 (stereo unspecified)
COc1ccc(C(=O)CCc2ccccc2O)c(OC)c1
O=C(/C=C/c1ccco1)NC(=S)N1CCCCC1
CN(Cc1cnccn1)C(=O)c1cc(COc2cccc(C(F)(F)F)c2)on1
O=C(N/N=C/c1c[nH]c2ccccc12)c1ccccc1O
Oc1ccccc1C1=NN(c2ccccc2)C(c2ccccc2)C1 (stereo unspecified)
CCCN1CCn2c3c(c4cc(Br)ccc42)CCCC31 (stereo unspecified)
COC(=O)c1cc(NS(=O)(=O)c2ccc3c(c2)c(=O)n(C)c(=O)n3C)cc(C(=O)OC)c1
CC(=O)c1ccc(S(=O)(=O)NCc2nnnn2-c2ccccc2)cc1
COc1cccc2[nH]c(C(=O)NCCc3ccccc3)cc12
Cc1cccnc1CC(C)NC(=O)c1cc(COc2cncc(Cl)c2)on1 (stereo unspecified)
COc1ccc(N2CCN(C(=O)c3cccs3)CC2)cc1
Cc1onc(C(=O)Nc2ccc3c(c2)OCO3)c1[N+](=O)[O-]
C/C(=N\Nc1nncc2ccccc12)c1ccc(Cl)c([N+](=O)[O-])c1
CC(=O)c1ccc(NC(=O)CCNS(=O)(=O)c2cc(Br)cnc2N)cc1
COc1ccccc1CCNC(=O)c1c(C)nn(CC(C)C)c1Cl
Cn1c(NC(=O)c2ccccc2)nc2ccccc21
C=CCNC(=S)/N=c1/ccccn1Cc1ccccc1
CCCCc1nc2cc(C(=O)N3CCCCC3CCO)ccc2o1 (stereo unspecified)
